Records with an inconclusive call do not appear. The source made the active and inactive calls. Calls come from the whole dose curve.

The nature of the assay: Confirmation Concentration-Response Assay for Modulators of Lamin A Splicing. To be noted: HeLa lamin A splicing GFP/RFP minigene, Acumen, 48 h; RFP activity: RFP channel at top concentration, at 46.1 µM; ratio activity: GFP/RFP ratio at top concentration, at 46.1 µM; series mostly up to 46.1 µM. From the text: NCGC Assay Overview: Hutchinson-Gilford Progeria Syndrome (HGPS) is a pediatric premature aging disease caused by a spontaneous mutation in the lamin A/C (LMNA) gene. The mutation activates a cryptic splice site in the LMNA pre-mRNA which results in production of a pre-lamin A protein that cannot be processed properly. The mutant protein accumulates in the nucleus and negatively affects numerous cellular functions. Correction of the splicing defect in HGPS patient cells using a targeted oligonucleotide (exo11) leads to reversal of the cellular disease phenotypes. To identify small molecule modulators of aberrant LMNA splicing, a homogenous assay was constructed in HeLa cells that used a GFP containing minigene to report on correction of aberrant splicing in lamin A and a RFP (DsRed2) to report on cell viability, uniformity and nonspecific effects on the assay signal. This assay was adapted to laser-scanning microplate cytometry (Acumen, TTP Labtech) where miniaturization of the assay to a 1,536-well plate format was possible. Select compounds active in the primary screen (AID 1487) were chosen for confirmation based on potency, efficacy, SAR and activity in other assays in PubChem and at NCGC. References: Bowen, W. P.; Wylie, P. G. Application of Laser-Scanning Fluorescence Microplate Cytometry in High Content Screening. Assay Drug Dev Technol 2006;4:209-221. Scaffidi P, Misteli T. Reversal of the cellular phenotype in the premature aging disease Hutchinson-Gilford progeria syndrome. Nat. Med. 2005;11:440-445.
NCGC Assay Protocol Summary: Reagents/Controls: Stable clones expressing DsRed2 and lamin A-EGFP were generated by Cell and Molecular Technologies in S3 HeLa cells. HeLa cells were prepared for the assay when they were 70-90% confluent. The cells were counted and resuspended in Opti-MEM I (no phenol red; Gibco), 2% FBS, 1% penicillin/ streptomycin (Gibco) at concentration of 120 cells/uL concentration. The suspension was passed through a Falcon basket filter with pore size 40um (Beckton Dickson). Control titrations: column […] 1536-well plate contained a sixteen point titration (1:2 dilutions) in duplicate of ancitabine (Sigma: A8598) beginning at 40 uM final concentration. Column 2 contained a sixteen point titration (1:2 dilutions) of cycloheximide beginning at 1.4 mM final concentration. Column 3 contained ancitabine at 40 uM and column 4 contained was the vehicle control (0.5% DMSO final concentration). Assay Steps: 5 uL of HeLa cells were plated in Aurora LoBase black clear bottom (cyclic-olefin polymer) 1536-well plates at a final density of 600 cells/well. Controls and library compounds were added with a 1536-well pin array using the Kalypsys pin-tool. The plates were then incubated for 48 hrs in a cell-culture incubator (37 °C; 5% CO2, 98% humidity). Following incubation the plates were read on the Acumen Explorer using the 488 nm laser. Data was collected on objects between 10 and 100 um in size. Cell objects were defined by a 15 um width x 10 um depth filter. The ratio of the total object intensity in PMT1 (500-530 nm emission; GFP) over PMT3 (575-640 nm emission; RFP) was calculated for analysis. Keywords: NIH Roadmap, MLSCN, MLI, MLSMR, qHTS, NCGC, lamin A, Progeria, RNA splicing.
For `O=C(c1ccc(Cl)c(Cl)c1)N1CCC(=O)N(C(COCc2cccc(C(F)(F)F)c2)Cc2ccccc2)CC1` (configuration not stated), the result was inactive, the RFP activity was 13.3% and the ratio activity was -24.5%.

Take `Cc1nc2ccc(NC(=O)c3ccc(Cl)c(S(=O)(=O)N(C)c4ccccc4)c3)cc2s1`: the ratio activity was -11.5%, the outcome was inactive and the RFP activity was -26.7%.

`CC(=O)c1c(C)[nH]c(C(=O)Nc2c(C)n(C)n(-c3ccccc3)c2=O)c1C`: the RFP activity came to 1.7%, the ratio activity is -9.7% and the result was inactive.

Turning to `Cc1cccc(C)c1OC[C@H](C)N`, the RFP activity was -24.1%, the result was inactive and the ratio activity was -11.5%.

`COc1ccc(C=C(c2nc3ccccc3s2)c2nc3ccccc3s2)cc1O`: the RFP activity was -2.53%, the ratio activity is -10.5% and the outcome was inactive.

On to `COc1ccc(O)c(/C=N/NC(=O)c2ccc(OCc3cccc(Br)c3)cc2)c1`, for which the ratio activity is -5.52%, the result was inactive and the RFP activity is -32.5%.

Turning to `Cc1noc(C)c1-c1ccc2ncnc(NCc3ccc(C(C)(C)C)cc3)c2c1`, the ratio activity was -12.9%, the result was inactive and the RFP activity was -7.69%.

For the compound `O=C(Nc1ccc(F)cc1)c1nc[nH]c1C(=O)Nc1ccccc1[N+](=O)[O-]`, the RFP activity was -25.1%, the ratio activity was -10.8% and the result was inactive.

Take `O=C(COc1ccc(Br)cc1)NNC(=S)NC(=O)c1ccccc1[N+](=O)[O-]`: the RFP activity is 11.7%, the ratio activity was -24.6% and the result was inactive.

For `Cc1cc(/C=N/n2cnnc2)c(C)n1-c1cccc(C(=O)O)c1`, the RFP activity was -18.9%, the outcome was inactive and the ratio activity is -3.02%.

In the case of `Cn1c(Sc2ccccc2Cl)c(C=O)c2ccccc21`, the outcome was inactive, the ratio activity is 0.328% and the RFP activity was -2.07%.

For `CC(C)(C)n1nnnc1C(c1ccc2ncccc2c1)N1CCSCC1` (configuration not stated), the ratio activity was -14.8%, the result was inactive and the RFP activity was -8.12%.

On to `CC1=NS(=O)(=O)c2cc(Cl)ccc2N1`, for which the ratio activity was -9.16%, the RFP activity is -10.7% and the outcome was inactive.

`O=C(CCCN1CC=C(n2c(=O)[nH]c3ccccc32)CC1)c1ccc(F)cc1`: the ratio activity was -13.7%, the RFP activity was -6.45% and the outcome was inactive.

Values taken from PubChem BioAssay AID1498 (National Center for Advancing Translational Sciences (NCATS), 2009).
